{
  "source": "PubChem BioAssay (NCI)",
  "note": "This is part of a sample that, as a whole, favours compounds with a hit. Of some 83,000 tested, about 20% had one in any assay.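 Method: cells in 96-well plates; compound added at one concentration; 48 h incubation; percent growth measured; values under 10 scored active.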 Unmarked numbers belong to inactive results. Active and inactive are the calls of the source.",
  "data": [
    {"test_system": "HOP-62 NSCLC", "experiment": "NCI-60 one-dose screen, 48 h (100 = growth as untreated, 0 = no growth, -100 = all killed)", "settings": "10 µM unless noted", "method": "Growth inhibition of the HOP-62 human Non-Small Cell Lung tumor cell line is measured as a screen for anti-cancer activity. Cells are grown in 96 well plates and exposed to the test compound for 48 hours. Compounds are tested at a single concentration, which is 10^-5 M for most compounds. The reported endpoint is percent growth (GI% or GIPRCNT), where numbers from 0 - 100% represent growth inhibition, and numbers from -100% - 0 represent cell death. For example, a value of 40 represents 60% growth inhibition. A value of 0 means no net growth occurred over the course of the experiment. A value of -40 indicates 40% of cells at the beginning of the experiment died by the end of the experiment. A value of -100 means all cells are dead at the end of the experiment.\nNCI-60 Human Tumor Cell Lines Screen was performed using the standard one-dose NCI protocol, which is described in more detail at https://dtp.cancer.gov/discovery_development/nci-60/default.htm.\nCompounds with GIPRCNT values below 10 were considered active. Activity score was based on GIPRCNT using the following formula: […]\nScore is 0 for GIPRCNT values of 100 or above, 50 for GIPRCNT values of 0, and 100 for GIPRCNT values of -100.", "values": [
      {"smiles": "CCOC(=O)c1c(NC(=O)c2ccc(C(C)(C)C)cc2)sc2cc(O)ccc12", "growth": "95.8%"},
      {"smiles": "COc1ccc(C2C3=C(COC3=O)N(CCO)c3cc4c(cc32)OCCO4)cc1OC", "note": "(stereo not given)", "growth": "46.3%"},
      {"smiles": "COC(=O)Cc1nc(C#N)c(N(C)C)o1", "growth": "96.7%"},
      {"smiles": "Cc1cc2nc(-c3c(-c4ccc(F)cc4)nc4sccn34)[nH]c2cc1C", "growth": "108%"},
      {"smiles": "CC(C)=CC(=O)N[C@@H]1CC2CCC3C(CC[C@@]4(C)C3CC[C@@H]4C(C)N(C)C)[C@@]2(C)C[C@@H]1O", "note": "(stereo not given in full)", "growth": "56.4%"},
      {"smiles": "O=c1nc(Nc2nc3ccccc3s2)[nH]c(=O)c2ccccc12", "growth": "91.2%"},
      {"smiles": "CCN=C1C=CC(=C(c2ccc(N(C)C)cc2)c2ccc(N(C)C)cc2)c2ccccc21", "growth": "-55.5% (active)"},
      {"smiles": "COc1cccc(/C=C/C(=O)c2cc3c(N)c(C(=O)Nc4cccc(Cl)c4C)sc3nc2C)c1", "growth": "-24.1% (active)"},
      {"smiles": "COc1cccc(/C=C/C(=O)c2cc3c(N)c(C(=O)Nc4ccccc4C)sc3nc2C)c1", "growth": "67.7%"},
      {"smiles": "O=c1[nH]cnc2c1C(c1ccc(Br)cc1)c1sc3c(F)cccc3c1O2", "note": "(stereo not given)", "growth": "97.9%"},
      {"smiles": "O=C(Cn1cc(CN2C(=O)c3ccccc3S2(=O)=O)nn1)Nc1cccc(Cl)c1", "growth": "125%"},
      {"smiles": "COc1ccccc1NC(=O)c1ccc(/C=C/C(=O)c2nccn2C)cc1", "growth": "-49.5% (active)"},
      {"smiles": "O=C(c1ccc(F)c(Cl)c1)N1c2ccccc2Sc2ccccc21", "growth": "76.6%"},
      {"smiles": "O=C(Nc1ncc(Cc2ccccc2Cl)s1)c1cccs1", "growth": "66.6%"},
      {"smiles": "C=C(CN1CC=CCC1)[C@@H]1CC[C@]2(CO)CC[C@]3(C)[C@H](CC[C@@H]4[C@@]5(C)CC[C@H](O)C(C)(C)[C@@H]5CC[C@]43C)[C@@H]12", "growth": "104%"},
      {"smiles": "Nc1ccc([N+](=O)[O-])cc1N=C/C=C/c1ccccc1", "growth": "88%"},
      {"smiles": "CS(=O)(=O)Cc1cnc(C2OCCO2)s1", "growth": "113%"},
      {"smiles": "Cc1cc(F)ccc1S(=O)(=O)Nc1cc(-c2c(O)ccc3ccccc23)c(O)c2ccccc12", "growth": "80.1%"},
      {"smiles": "S=c1[nH]c2cc(Cl)ccc2o1", "growth": "102%"},
      {"smiles": "COc1ccc(C2=NN(C(=O)c3cc(OC)c(OC)c(OC)c3)C(c3ccc(N(C)C)cc3)C2)cc1", "note": "(stereo not given)", "growth": "54.5%"},
      {"smiles": "O=C1/C(=C/c2cccc([N+](=O)[O-])c2)COc2ccc(O)cc21", "growth": "88.2%"},
      {"smiles": "CS(=O)(=O)Nc1cc(-c2ccc3ncnc(Nc4ccc5c(cnn5Cc5cccnc5)c4)c3c2)cnc1Cl", "growth": "51.2%"},
      {"smiles": "N=C(N)c1ccc(-c2ccc(-c3ccc(Cl)cc3Cl)s2)cc1F", "growth": "-0.426% (active)"},
      {"smiles": "CC(=O)c1c(Nc2ccc(F)c(F)c2F)[nH]c2c(F)cc(F)cc2c1=O", "growth": "-21.5% (active)"},
      {"smiles": "NC(=O)c1c(NC(=O)c2ccc(Cl)cc2)sc2c1CCC(=O)C2", "growth": "106%"},
      {"smiles": "NNC(=S)N/N=C/c1ccccn1", "growth": "13%"},
      {"smiles": "O=C(/C=C/c1cccc(Cl)c1)c1cccc(OCCCCOc2cccc(C(=O)/C=C/c3cccc(Cl)c3)c2)c1", "growth": "107%"},
      {"smiles": "O=C1Nc2ccc(F)cc2/C1=C\\c1nc(-c2ccccc2F)n2ccccc12", "growth": "94.4%"},
      {"smiles": "COC(c1ccc2ccccc2c1)C(C)C(F)F", "note": "(stereo not given)", "growth": "86.7%"},
      {"smiles": "Cn1cc(/C=C2/C(=O)Nc3ccccc32)c2ccccc21", "growth": "76.8%"},
      {"smiles": "O=C(O)CCCn1c(SCc2c(Cl)cccc2Cl)nc2ccsc2c1=O", "growth": "45.2%"},
      {"smiles": "OC(c1ccccc1)(c1ccccc1)c1ccccc1-c1ccccc1", "growth": "90.4%"},
      {"smiles": "Nc1c(C(=O)Nc2ccccn2)sc2nc3c(cc12)C(O)CCC3", "note": "(stereo not given)", "growth": "26.3%"},
      {"smiles": "CC(C)CSc1oc(-c2ccccc2)nc1S(=O)(=O)c1ccccc1", "growth": "94.4%"},
      {"smiles": "CC(=O)N/C(=C1/OC(C(O)C(O)C(O)CO)CN1C)[P+](c1ccccc1)(c1ccccc1)c1ccccc1", "note": "(stereo not given)", "growth": "91.4%"},
      {"smiles": "O=C(N/N=C/c1ccc(Cl)cc1Cl)c1ccc2nc(-c3ccc(Cl)cc3)[nH]c2c1", "growth": "8.05% (active)"},
      {"smiles": "Cc1nc2ccccc2c(/C=C/c2ccc(C(F)(F)F)cc2)c1C(=O)/C=C/c1ccccc1", "growth": "-34.8% (active)"},
      {"smiles": "Clc1ccc(-c2nc(-c3c[nH]c4ncccc34)cs2)cc1", "growth": "6.83% [100 µM] (active)"},
      {"smiles": "COc1cc(C(=O)c2c(N)ncn2-c2ccccc2)cc(OC)c1OC", "growth": "77.1%"},
      {"smiles": "COc1ccc(C/C(C)=C(\\c2ccc(O)cc2)c2ccc(OCCN3CCCC3)cc2)cc1", "growth": "102%"}
    ]}
  ]
}
